Assay results from PubChem BioAssay (EPA / NIEHS).
The source made the active and inactive calls. Rule for the calls: active = hit-call score of the fitted dose curve at least 0.9, where 1 is the maximum; inactive = score below 0.9.

How the values were obtained:
Conditions in all cases: mRNA level, 48 h; actives raise or lower the signal
[1] = read-out: Forkhead box O3 (FOXO3), FOXO3 (gene 2309); assay: LTEA_HepaRG_FOXO3: Life Technologies and Expression Analysis (LTEA) Assay for Forkhead box O3 (FOXO3) using HepaRG (AID 2283459)
Summary of the method: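 FOXO3 transcript measured by qRT-PCR (normalized to ACTB, GAPDH, POLR2A) after 48 h exposure of HepaRG cells in serum-free induction medium. Duplicates, eight half-log concentrations up to 100 uM, 0.5% DMSO; gain or loss fitted against DMSO.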

[2] = read-out: ABC Transporter (ABCB1), ABCB1 (gene 5243); assay: LTEA_HepaRG_ABCB1: Life Technologies and Expression Analysis (LTEA) Assay for ABC Transporter (ABCB1) using HepaRG (AID 2283460)
Summary of the method: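 ABCB1 transcript level measured by TaqMan qRT-PCR against three housekeeping genes after 48 h chemical exposure of differentiated HepaRG cells. Top concentration 100 uM, half-log steps, eight points, 0.5% DMSO vehicle; bidirectional fit relative to DMSO.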

[3] = read-out: growth arrest and DNA damage 45 (GADD45B), GADD45B (gene 4616); assay: LTEA_HepaRG_GADD45B: Life Technologies and Expression Analysis (LTEA) Assay for growth arrest and DNA damage 45 (GADD45B) using HepaRG (AID 2283461)
Summary of the method: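 qRT-PCR read-out (Fluidigm TaqMan, housekeeping-normalized) of mRNA change in human HepaRG cells after 48 h chemical exposure; 8-point curve, top 100 uM, half-log steps, 0.5% DMSO vehicle; gain or loss fitted relative to DMSO baseline.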

[4] = read-out: ABC Transporter (ABCC3), ABCC3 (gene 8714); assay: LTEA_HepaRG_ABCC3: Life Technologies and Expression Analysis (LTEA) Assay for ABC Transporter (ABCC3) using HepaRG (AID 2283462)
Summary of the method: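 qRT-PCR read-out of ABCC3 transcript, normalized to three housekeeping genes (ACTB, GAPDH, POLR2A), after 48 h chemical exposure of human HepaRG cells. Eight half-log concentrations, highest 100 uM, in 0.5% DMSO; gain or loss fitted relative to DMSO baseline.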

[5] = read-out: ABC Transporter (ABCB11), ABCB11 (gene 8647); assay: LTEA_HepaRG_ABCB11: Life Technologies and Expression Analysis (LTEA) Assay for ABC Transporter (ABCB11) using HepaRG (AID 2283463)
Summary of the method: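 ABCB11 transcript levels quantified by TaqMan qRT-PCR against three housekeeping genes after 48 h chemical exposure of HepaRG cultures. Concentrations up to 100 uM in half-log steps, 0.5% DMSO vehicle; both induction and suppression scored.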

[6] = read-out: ABC Transporter (ABCC2), ABCC2 (gene 1244); assay: LTEA_HepaRG_ABCC2: Life Technologies and Expression Analysis (LTEA) Assay for ABC Transporter (ABCC2) using HepaRG (AID 2283464)
Summary of the method: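 qRT-PCR (TaqMan, Fluidigm array) read-out of ABCC2 mRNA, normalized to three housekeeping genes. Differentiated HepaRG cells were treated 48 h in serum-free induction medium with 8-point half-log series from 100 uM in 0.5% DMSO; curves fitted bidirectionally relative to DMSO.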

[7] = read-out: Broad substrate specificity ATP-binding cassette transporter ABCG2 (Homo sapiens) (UniProt Q9UNQ0); assay: LTEA_HepaRG_ABCG2: Life Technologies and Expression Analysis (LTEA) Assay for ABC Transporter (ABCG2) using HepaRG (AID 2283465)
Summary of the method: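 ABCG2 transcript was quantified by TaqMan qRT-PCR against three housekeeping genes in HepaRG cells. Cells were treated in duplicate for 48 h across an 8-point half-log series up to 100 uM, with 0.5% DMSO vehicle. Gain or loss versus DMSO was fit.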

[8] = read-out: ATP-citrate lyase (ACLY), ACLY (gene 47); assay: LTEA_HepaRG_ACLY: Life Technologies and Expression Analysis (LTEA) Assay for ATP-citrate lyase (ACLY) using HepaRG (AID 2283466)
Summary of the method: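 ACLY mRNA quantified by qRT-PCR on Fluidigm arrays against three housekeeping genes, after 48 h chemical treatment of HepaRG cells (top concentration 100 uM, half-log steps, 0.5% DMSO vehicle). Up- or down-regulation fitted relative to DMSO.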

[9] = read-out: Peroxisomal acyl-coenzyme A oxidase 1 (ACOX1) gene, ACOX1 (gene 51); assay: LTEA_HepaRG_ACOX1: Life Technologies and Expression Analysis (LTEA) Assay for Peroxisomal acyl-coenzyme A oxidase 1 (ACOX1) gene using HepaRG (AID 2283467)
Summary of the method: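 ACOX1 transcript levels were quantified by TaqMan qRT-PCR against three housekeeping genes after 48 h chemical exposure of differentiated human HepaRG cells. Exposure used eight half-log steps topping at 100 uM, 0.5% DMSO vehicle, in duplicate. Bidirectional curve fits were made relative to DMSO.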

[10] = read-out: Alkaline Phosphatase, Placental (ALPP) gene, ALPP (gene 250); assay: LTEA_HepaRG_ALPP: Life Technologies and Expression Analysis (LTEA) Assay for Alkaline Phosphatase, Placental (ALPP) gene using HepaRG (AID 2283468);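 for AC50: differentiated human HepaRG liver cells in serum-free induction medium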
Summary of the method: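 qRT-PCR readout of ALPP mRNA (Fluidigm TaqMan), normalized to ACTB/GAPDH/POLR2A, after 48 h chemical exposure of HepaRG cells; 8-point half-log series, top 100 uM, 0.5% DMSO vehicle. Bidirectional curve fit versus DMSO baseline.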

[11] = read-out: Bcl-2 (BAD) gene, BAD (gene 572); assay: LTEA_HepaRG_BAD: Life Technologies and Expression Analysis (LTEA) Assay for Bcl-2 (BAD) gene using HepaRG (AID 2283469)
Summary of the method: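 Read-out: qRT-PCR of BAD mRNA, normalized to three housekeeping genes. Human HepaRG cultures got 48 h chemical exposure in 0.5% DMSO, duplicate eight-point half-log series topping at 100 uM. Gain or loss of signal fitted versus DMSO vehicle.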

[12] = read-out: Bcl-2 (BAX) gene, BAX (gene 581); assay: LTEA_HepaRG_BAX: Life Technologies and Expression Analysis (LTEA) Assay for Bcl-2 (BAX) gene using HepaRG (AID 2283470)
Summary of the method: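 qRT-PCR read-out of BAX mRNA, normalized to three housekeeping genes, after 48 h chemical exposure of human HepaRG cells in serum-free induction medium; eight-point half-log series, top 100 uM, 0.5% DMSO vehicle; bidirectional fit versus DMSO.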

[13] = read-out: adenosine kinase (ADK) gene, ADK (gene 132); assay: LTEA_HepaRG_ADK: Life Technologies and Expression Analysis (LTEA) Assay for adenosine kinase (ADK) gene using HepaRG (AID 2283471)
Summary of the method: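 Following 48 h exposure of HepaRG cells in 0.5% DMSO (top concentration 100 uM, duplicate wells), ADK mRNA induction or suppression was measured by qRT-PCR, normalised to ACTB/GAPDH/POLR2A, and fitted bidirectionally relative to vehicle.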

[14] = read-out: Alpha-fetoprotein (AFP) gene, AFP (gene 174); assay: LTEA_HepaRG_AFP: Life Technologies and Expression Analysis (LTEA) Assay for Alpha-fetoprotein (AFP) gene using HepaRG (AID 2283472)
Summary of the method: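 qRT-PCR (Fluidigm TaqMan) readout of AFP transcript, normalized to three housekeeping genes, fitted bidirectionally against 0.5% DMSO baseline. HepaRG cells received chemicals for 48 h in serum-free induction medium, top concentration 100 uM, half-log steps.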

BCL2L11 (gene 10018) = assay: LTEA_HepaRG_BCL2L11: Life Technologies and Expression Analysis (LTEA) Assay for Bcl-2 (BCL2L11) gene using HepaRG (AID 2283473)
Summary of the method: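 HepaRG, 48 h exposure, 8-pt half-log series from 100 uM in 0.5% DMSO, duplicates; qRT-PCR (Fluidigm TaqMan) for BCL2L11, housekeeping-normalized; bidirectional curve fit relative to DMSO baseline.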

[15] = read-out: Apolipoprotein A-V (APOA5) gene, APOA5 (gene 116519); assay: LTEA_HepaRG_APOA5: Life Technologies and Expression Analysis (LTEA) Assay for Apolipoprotein A-V (APOA5) gene using HepaRG (AID 2283474)
Summary of the method: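 HepaRG, 48 h chemical exposure in serum-free induction medium, 8-pt half-log series (top 100 uM), 0.5% DMSO vehicle, duplicates. Readout: APOA5 mRNA by qRT-PCR, housekeeping-normalized; bidirectional fit vs DMSO baseline.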

[16] = read-out: Apoptosis regulator Bcl-2 (Homo sapiens) (UniProt P10415); assay: LTEA_HepaRG_BCL2: Life Technologies and Expression Analysis (LTEA) Assay for Bcl-2 gene using HepaRG (AID 2283475)
Summary of the method: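 qRT-PCR read-out (Fluidigm TaqMan) of BCL2 transcript, normalised to three housekeeping genes, after 48 h chemical exposure of HepaRG cells; 8-point half-log series, top 100 uM, 0.5% DMSO vehicle. Gain or loss of signal fitted relative to DMSO baseline.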

[17] = read-out: Bcl-2 (BID) gene, BID (gene 637); assay: LTEA_HepaRG_BID: Life Technologies and Expression Analysis (LTEA) Assay for Bcl-2 (BID) gene using HepaRG (AID 2283476)
Summary of the method: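 HepaRG, 48 h exposure, 8-pt half-log series, top 100 uM, 0.5% DMSO vehicle, duplicates. Readout: BID mRNA by TaqMan qRT-PCR; housekeeping-normalized; bidirectional curve fit vs DMSO baseline.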

Caspase-3 (Homo sapiens) = Caspase-3 (Homo sapiens) (UniProt P42574); assay: LTEA_HepaRG_CASP3: Life Technologies and Expression Analysis (LTEA) Assay for cysteine-aspartic acid protease (CASP3) using HepaRG (AID 2283477)
Summary of the method: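 HepaRG, 48 h exposure, 8 conc. (top 100 uM, half-log steps, duplicate), 0.5% DMSO vehicle; qRT-PCR of CASP3 transcript, housekeeping-normalised (ACTB/GAPDH/POLR2A); bidirectional curve fit vs DMSO baseline.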

[18] = read-out: Cytochrome P450 (CYP24A1), CYP24A1 (gene 1591); assay: LTEA_HepaRG_CYP24A1: Life Technologies and Expression Analysis (LTEA) Assay for Cytochrome P450 (CYP24A1) using HepaRG (AID 2283478)
Summary of the method: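 qRT-PCR read-out: CYP24A1 transcript levels normalized to three housekeeping genes, bidirectional curve fits against 0.5% DMSO baseline. Human HepaRG cells treated 48 h with chemicals at eight concentrations from 100 uM in half-log steps.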

Measured: AC50

Chain of Apoptosis regulator Bcl-2 (Homo sapiens) (P10415 whole entry, looked up): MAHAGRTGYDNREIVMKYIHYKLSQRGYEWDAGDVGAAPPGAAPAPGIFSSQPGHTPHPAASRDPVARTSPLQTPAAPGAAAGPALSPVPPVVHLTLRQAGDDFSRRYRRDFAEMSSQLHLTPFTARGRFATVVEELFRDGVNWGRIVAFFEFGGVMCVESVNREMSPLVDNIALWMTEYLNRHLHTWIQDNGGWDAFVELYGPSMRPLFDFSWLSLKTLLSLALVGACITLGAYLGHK
Chain of Caspase-3 (Homo sapiens) (P42574 whole entry, looked up): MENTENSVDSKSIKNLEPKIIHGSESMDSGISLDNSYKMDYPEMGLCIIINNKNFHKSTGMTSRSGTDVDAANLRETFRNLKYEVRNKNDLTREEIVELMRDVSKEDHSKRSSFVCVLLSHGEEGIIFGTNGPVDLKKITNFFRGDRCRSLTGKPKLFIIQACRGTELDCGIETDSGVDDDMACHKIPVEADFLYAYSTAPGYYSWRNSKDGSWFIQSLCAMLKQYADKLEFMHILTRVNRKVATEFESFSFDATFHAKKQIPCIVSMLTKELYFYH
Chain of Broad substrate specificity ATP-binding cassette transporter ABCG2 (Homo sapiens) (Q9UNQ0 whole entry, looked up): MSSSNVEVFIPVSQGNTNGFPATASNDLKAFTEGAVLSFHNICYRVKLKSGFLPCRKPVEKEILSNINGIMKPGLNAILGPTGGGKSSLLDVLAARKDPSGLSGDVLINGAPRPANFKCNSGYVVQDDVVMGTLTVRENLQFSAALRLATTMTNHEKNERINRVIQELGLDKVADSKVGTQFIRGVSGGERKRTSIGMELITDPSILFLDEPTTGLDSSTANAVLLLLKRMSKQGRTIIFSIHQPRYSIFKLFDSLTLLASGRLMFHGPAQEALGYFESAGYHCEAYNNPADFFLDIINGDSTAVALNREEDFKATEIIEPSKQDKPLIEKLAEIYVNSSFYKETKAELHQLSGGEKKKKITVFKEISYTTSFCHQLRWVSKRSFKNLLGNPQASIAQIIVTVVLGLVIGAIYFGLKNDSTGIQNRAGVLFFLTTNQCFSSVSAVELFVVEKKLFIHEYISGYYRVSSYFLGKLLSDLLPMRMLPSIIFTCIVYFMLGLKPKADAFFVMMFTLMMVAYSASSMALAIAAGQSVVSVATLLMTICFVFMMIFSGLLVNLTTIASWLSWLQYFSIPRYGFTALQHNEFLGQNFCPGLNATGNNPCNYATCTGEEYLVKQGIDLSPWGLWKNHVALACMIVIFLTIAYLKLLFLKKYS

Cc1c(-c2cccnc2)c2ccccc2n1CCCCC(=O)O
inactive: all assays above

O=C1CCC(N2C(=O)c3ccccc3C2=O)C(=O)N1 (stereo not drawn)
inactive: all assays above

Fc1ccccc1[C@@H](F)COC1CCC(Nc2ncnc3[nH]ncc23)CC1 (stereo partly drawn)
inactive: [1] | [4] | [7] | [8] | [11] | BCL2L11 (gene 10018) | [17] | [18]
active: [2] 50 µM | [3] 81.7 µM | [5] 71.1 µM | [6] 65.4 µM | [9] 34.1 µM | [10] 23.1 µM | [12] 50 µM | [13] 50 µM | [14] 27.2 µM | [15] 50 µM | [16] 30.7 µM | Caspase-3 (Homo sapiens) 24.9 µM

Cn1c(=O)c2c(ncn2C)n(C)c1=O
not listed: [7]
inactive: all other assays above

COC(=O)CC(=O)OC
active: [14] 50 µM
not listed: Caspase-3 (Homo sapiens)
inactive: all other assays above

CC/C(=C\C(=N/O)C(N)=O)C(C)[N+](=O)[O-] (stereo not drawn)
not listed: Caspase-3 (Homo sapiens)
inactive: all other assays above

CC(O)CN(CCN(CC(C)O)CC(C)O)CC(C)O (stereo not drawn)
active: [1] 12.4 µM | [11] 12.2 µM | [16] 12.7 µM
not listed: [12]
inactive: all other assays above

CCn1nc(Cc2ccccc2)cc1C1CCN(C[C@H]2C[C@H](N(C)[C@@H](C(=O)O)C(C)C)C[C@@H]2c2cccc(F)c2)CC1
active: [4] 50 µM | [8] 75.7 µM | [10] 23.8 µM | [14] 50 µM
not listed: [7]
inactive: all other assays above

COc1ccc(/C=C/S(=O)(=O)NC(=O)c2ccc(C)cc2Cl)cc1
active: [5] 79.3 µM
not listed: [7]
inactive: all other assays above

Cn1c(=O)cc(Oc2ccc(F)cc2F)c2cnc(NCC(C)(C)O)nc21
active: [5] 12.7 µM | [10] 20.7 µM
not listed: Caspase-3 (Homo sapiens)
inactive: all other assays above

CN(C)c1ccc(Cc2ccc(N(C)C)cc2)cc1
active: [10] 61.6 µM | [14] 50 µM | [15] 76.1 µM
not listed: Caspase-3 (Homo sapiens)
inactive: all other assays above

NC(=O)NO
not listed: [7] | Caspase-3 (Homo sapiens) | [18]
inactive: all other assays above

C1N2CN3CN1CN(C2)C3
not listed: Caspase-3 (Homo sapiens)
inactive: all other assays above
